Source: PubChem
ATXN2 expr inh: reduces ATXN2 reporter expression in HEK-293 cells; HEK-293 ATXN2-luciferase reporter, luminescence, 24 h; 0.72% of 360,000 active; Potency, µM (series often up to 57 µM), most hits filed as inhibitors; further: nearly all actives have a fitted effect of over 55% in size
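ATXN2-luciferase reporter cells (luciferase flanked by upstream and downstream ATXN2 gene portions) were treated 24 h at 37 °C with compounds at up to 57 uM. SteadyGlo luminescence gave expression; GF-AFC fluorescence gave viability.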
DT40 TDP1 CPT: DT40-hTDP1 cell growth loss with CPT. chicken DT40 Tdp1-/-;hTDP1 cells + 20 nM CPT, ATP luminescence, 48 h. Potency, µM (series often up to 46.2 µM), usual class: inhibitors. 12% of 420,000 active. AID 686979; further: nearly all actives have a fitted effect of over 55% in size
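Chicken DT40 Tdp1-/- cells complemented with human TDP1, 400 cells/well, exposed to compounds plus 20 nM camptothecin for at least 48 h at 37 C; viability read as ATP content by CellTiter-Glo luminescence.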
TGFb SMAD3 inh: TGF-b pathway inhibition. HepG2 CAGA-GFP TGF-b/SMAD3 reporter, GFP fluorescence, 18 h; TGF-beta stimulated, 500 pg/mL final. Potency, µM (doses to about 46.1 µM), usual class: inhibitors. AID 588855. 1.2% of 410,000 active; further: nearly all actives have a fitted effect of over 65% in size
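First, reporter cells (HEPG2 CAGA-GFP) rested 2 h at 37 degrees C. Next, compounds were pinned in and TGF-beta added to 500 pg/mL final. After 18 h, GFP was imaged per cell and summed per well.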
ATXN viability: reduces viability in counter-screen for ATXN expression inhibitors. Potency, µM (highest dose often 56.7 µM), actives largely listed as cytotoxic. 0.49% of 400,000 active. S2 cells (HEK-293 line with an ATXN2-luciferase reporter) viability, CellTiter-Fluor protease fluorescence, 24 h. AID 651635; further: nearly all actives have a fitted effect of over 40% in size
HepG2 tox: counter-screen for TGF-b inhibitors: cytotoxicity in HepG2 cells; HepG2 CAGA-GFP viability, ATP luminescence, 18 h; Potency, µM (highest dose often 46.1 µM), actives largely listed as cytotoxic; 0.76% of 410,000 active; AID 588856
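CellTiter-Glo luminescence gave cytotoxicity after 18 hours at 37 degrees C. The cells were HepG2 CAGA-GFP in 1% FBS DMEM, stimulated with 500 pg/mL TGF-beta after compound addition. %Activity was normalised to no-cell wells (complete cell-killing) and DMSO (no toxicity), and curves were fitted and classified.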
DT40 TDP1 no CPT: qHTS for Inhibitors of human tyrosyl-DNA phosphodiesterase 1 (TDP1): qHTS in cells in absence of CPT; DT40 Tdp1-/- hTDP1 cells, no CPT, ATP luminescence, 48 h; Potency, µM (doses to about 46.2 µM), most hits filed as inhibitors; 15% of 420,000 active; AID 686978, 2013; further: nearly all actives have a fitted effect of over 55% in size
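Luminescent ATP content (CellTiter-Glo) served as the growth readout. Knockout chicken DT40 cells expressing human TDP1 were exposed to compounds without camptothecin for a minimum 48 hr at 37 °C.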
Each line names hits and unclear results; the compound was inactive in the other large screens. Rows were chosen to be rich in hits. Some 17% of all compounds tested hit in one or more screens of this group. The call rests on the fitted dose curve; in most records, active means well fitted curve in the direction sought with a large enough effect; inconclusive means small, poorly fitted or top-dose-only effect, or another doubt; inactive means no such curve, though single readings can be large; an effect the other way counts as inactive or inconclusive.

Cc1ccc(C(=O)CSc2nc(O)cc(=O)[nH]2)cc1C	none (no result: ATXN2 expr inh)
C[C@@H]1CN([C@H](C)CO)C(=O)CCCn2nncc2CO[C@@H]1CN(C)S(=O)(=O)c1cn(C)cn1	HepG2 tox 11.2µM
O=C(NC(=S)Nc1ccc(S(=O)(=O)Nc2nccs2)cc1)c1ccccc1	HepG2 tox 16µM
Cc1ccc(NC(=O)CCCNC(=O)c2ccc(Cl)cc2)c(O)c1	none
COc1cc(-c2noc(CN3CCN(c4cccc(Cl)c4)CC3)n2)cc(OC)c1OC	DT40 TDP1 CPT 16µM, TGFb SMAD3 inh inconclusive, DT40 TDP1 no CPT 21µM
CCCCNS(=O)(=O)c1ccc2nc(SCC(=O)N3CC(C)OC(C)C3)[nH]c2c1 (centres undefined)	none
C[C@@H]1CCCCO[C@H](CN(C)C(=O)Nc2ccc(C(F)(F)F)cc2)[C@@H](C)CN([C@H](C)CO)C(=O)c2cc(NC(=O)c3ccncc3)ccc2O1	DT40 TDP1 CPT 21µM, ATXN viability inconclusive, DT40 TDP1 no CPT 15µM
O=C(O)CNc1ccc(S(=O)(=O)C(F)(F)F)cc1[N+](=O)[O-]	TGFb SMAD3 inh inconclusive
Nc1c2c(nn1-c1ccc(F)cc1)CSC2	none
COc1ccc2c(c1)c1c(c(=O)n(-c3ccc(OC)c(OC)c3)c(=O)n1Cc1ccc(C)cc1)n2C	none
CC(C)(C)C(=O)OCOC(=O)[C@@H]1N2C(=O)[C@@H](NC(=O)[C@H](N)c3ccccc3)[C@H]2SC1(C)C	none (no result: TGFb SMAD3 inh, HepG2 tox)
Fc1ccc(Br)cc1C1C=C(c2ccc(Br)cc2)Nc2nnnn21 (centres undefined)	DT40 TDP1 CPT inconclusive, DT40 TDP1 no CPT 23µM (no result: ATXN viability)
CCN(c1ccccc1)S(=O)(=O)c1cccc(C(=O)OCC(=O)c2c(N)n(C)c(=O)n(C)c2=O)c1	DT40 TDP1 CPT inconclusive, TGFb SMAD3 inh inconclusive, DT40 TDP1 no CPT 18µM (no result: ATXN2 expr inh)
CCN(CCCNC(=O)c1cc2c(=O)n(CC)c3ccccc3c2s1)c1ccccc1	DT40 TDP1 CPT inconclusive, TGFb SMAD3 inh inconclusive, DT40 TDP1 no CPT 18µM
CCc1ccc(OCCOCC(O)CN2CCN(Cc3ccc(Cl)cc3)CC2)cc1 (centres undefined)	DT40 TDP1 CPT 18µM, TGFb SMAD3 inh inconclusive, DT40 TDP1 no CPT inconclusive
COc1ccccc1C(CNC(=O)c1cccc(S(=O)(=O)N2CCCc3ccccc32)c1)N(C)C (centres undefined)	DT40 TDP1 CPT inconclusive, ATXN viability inconclusive, DT40 TDP1 no CPT inconclusive
CCCCOC(=O)c1ccc(NC(=O)C(=O)NCCN(C)C)cc1	DT40 TDP1 CPT inconclusive, DT40 TDP1 no CPT 21µM (no result: ATXN2 expr inh)
CCCCCC(=O)NC(=S)NNC(=O)CC	DT40 TDP1 CPT 16µM, DT40 TDP1 no CPT inconclusive
COc1ccc(-c2noc(-c3ccc(NC4CCCC4)c([N+](=O)[O-])c3)n2)cc1OC	none
COc1ccc(NC(=O)Cn2nnc(C(=O)NCc3ccc4c(c3)OCO4)c2N)cc1	none
COCCCNC(=O)C1CCCN(C(=O)c2cnn(-c3ccc(F)cc3)c2-n2cccc2)C1 (centres undefined)	none (no result: DT40 TDP1 CPT, DT40 TDP1 no CPT)
Cc1ccc(-c2cc3c(N4CCN(c5cc(C)ccc5C)CC4)nccn3n2)cc1	DT40 TDP1 CPT 23µM, DT40 TDP1 no CPT 21µM
O=C(NCC1CCCCC1)c1cc2ccccc2cc1O	DT40 TDP1 CPT 20.6µM, TGFb SMAD3 inh inconclusive, DT40 TDP1 no CPT inconclusive
C[C@@H]1CN([C@@H](C)CO)S(=O)(=O)c2ccc(Br)cc2O[C@H]1CN(C)C(=O)c1cccc(F)c1	DT40 TDP1 no CPT inconclusive
Cc1ccc(CCC(=O)Nc2ncc(Cc3cccc(Cl)c3Cl)s2)o1	DT40 TDP1 CPT 0.023µM, TGFb SMAD3 inh inconclusive, ATXN viability inconclusive, DT40 TDP1 no CPT 0.016µM
COC(=O)[C@H](C(C)C)N(Cc1ccccc1)S(=O)(=O)CCNC1CCCC1	DT40 TDP1 CPT 25.9µM, TGFb SMAD3 inh inconclusive, DT40 TDP1 no CPT inconclusive
O=C1C2C3C=CC(CC3)C2C(=O)N1c1ccccc1[N+](=O)[O-] (centres undefined)	none
COc1ccccc1N(CC(O)COc1ccc(C)cc1)S(=O)(=O)c1ccccc1 (centres undefined)	TGFb SMAD3 inh inconclusive, DT40 TDP1 no CPT inconclusive
O=C1CC(c2nc(-c3ccccc3)no2)CN1c1ccccc1 (centres undefined)	DT40 TDP1 CPT inconclusive
CC(C)(C)NC(=O)CN(C(=O)CS(=O)CC(=O)Nc1ccc(F)cc1)c1ccc(F)c(Cl)c1 (centres undefined)	none
Cc1ccc(NC(=O)c2ccco2)c(NC(=O)COc2ccccc2)c1	none
Cc1ccccc1NS(=O)(=O)c1cc(C(=O)Nc2ccccc2-c2ccccc2)ccc1Cl	TGFb SMAD3 inh inconclusive
O=C(CCc1ccccc1)NNC(=S)NC(=O)c1ccc(Cl)cc1	DT40 TDP1 CPT inconclusive, TGFb SMAD3 inh inconclusive, DT40 TDP1 no CPT 23µM
Cc1ccc(C)n1C1CCS(=O)(=O)C1 (centres undefined)	DT40 TDP1 CPT inconclusive, DT40 TDP1 no CPT inconclusive
COc1cccc(NC(=O)/C=C/c2ccco2)c1	DT40 TDP1 no CPT inconclusive (no result: ATXN2 expr inh)
CCN=C1S/C(=C\c2cc(OCC)c(O)cc2Br)C(=O)N1CC	ATXN2 expr inh inconclusive, DT40 TDP1 CPT 20.6µM, ATXN viability inconclusive, DT40 TDP1 no CPT 11.6µM
O=C(CN1C(=O)S/C(=C\c2cc(Cl)c(O)c(Cl)c2)C1=O)Nc1ccccc1	DT40 TDP1 CPT inconclusive, DT40 TDP1 no CPT inconclusive
CC(C)N1CC2(CC(c3ccc(Cl)cc3Cl)=NO2)CN1C(=O)c1ccc(C(C)(C)C)cc1 (centres undefined)	DT40 TDP1 CPT 15µM, DT40 TDP1 no CPT 12µM
CCOC(=O)COn1c(-n2nc(C)cc2C)nc2ccccc2c1=O	DT40 TDP1 CPT inconclusive, DT40 TDP1 no CPT 25.9µM
O=C(CCC(=O)Nc1ccc(Br)cc1)N/N=C/c1ccccc1O	ATXN2 expr inh inconclusive, DT40 TDP1 CPT inconclusive, DT40 TDP1 no CPT 6.5µM
CCc1nn(C(CC)C(=O)NCc2ccc(OC)c(OC)c2)c(=O)c2cc3oc(C)cc3n12 (centres undefined)	DT40 TDP1 CPT 16µM, TGFb SMAD3 inh inconclusive, ATXN viability inconclusive, DT40 TDP1 no CPT 9.2µM
